# Inconclusive results are not listed. A call without a number means that no potency is given here. Values without a mark were called inactive. Active and inactive are the calls of the source. Calls come from the whole dose curve.
# Biological target: Beta-2 adrenergic receptor (Homo sapiens) (UniProt P07550)
# Experiment: Adrenergic beta2 receptor (ADRB2) small molecule agonists, cell-based qHTS assay (AID 1963593);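 note: CHO cells stably overexpressing human ADRB2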
# Conditions: CHO-ADRB2 cells, cAMP HTRF, 30 min; series mostly up to 92.4 µM
# How it was run: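 CHO cells stably over-expressing ADRB2 were plated overnight at 37C, then dosed with compounds plus a stimulation mix containing 100uM IBMX and 25uM Ro-20-1724 for 0.5hr at room temperature. cAMP was measured by HTRF competition, 1hr.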
# Beta-2 adrenergic receptor (Homo sapiens), sequence (P07550 whole entry, looked up): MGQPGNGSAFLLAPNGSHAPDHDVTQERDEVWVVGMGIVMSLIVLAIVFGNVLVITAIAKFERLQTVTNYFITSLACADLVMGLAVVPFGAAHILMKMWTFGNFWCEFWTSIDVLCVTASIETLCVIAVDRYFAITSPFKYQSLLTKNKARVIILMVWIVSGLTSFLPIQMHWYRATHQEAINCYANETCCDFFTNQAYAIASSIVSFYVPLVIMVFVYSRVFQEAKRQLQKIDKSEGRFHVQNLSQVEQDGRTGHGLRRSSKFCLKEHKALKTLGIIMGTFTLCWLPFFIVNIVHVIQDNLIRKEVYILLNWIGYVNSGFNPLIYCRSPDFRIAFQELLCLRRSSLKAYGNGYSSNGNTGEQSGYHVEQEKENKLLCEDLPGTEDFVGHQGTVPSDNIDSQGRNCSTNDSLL
SMILES,Potency,activation
O=C(O)[C@@H](O)[C@H](O)[C@H](O)[C@@H](O)C(=O)O,inactive,–
CC[C@]12CCCN3CCc4c(n(c5ccccc45)[C@@](O)(C(=O)OC)C1)[C@@H]32,inactive,–
NCCC(O)(P(=O)(O)O)P(=O)(O)O,inactive,–
C=CCCCCCCCC,inactive,–
O=C1OC(CN2CCOCC2)CN1/N=C/c1ccc([N+](=O)[O-])o1 (stereo not given),inactive,–
O=S(=O)(O)CCN1CCN(CCO)CC1,inactive,–
CCO/C([O-])=N/c1c[n+](N2CCOCC2)no1,inactive,–
CCOc1ncc(F)c(=O)[nH]1,inactive,–
ON=C1CCCCC1,inactive,–
CO[C@@]1(NC(=O)C(C(=O)O)c2ccc(O)cc2)C(=O)N2C(C(=O)O)=C(CSc3nnnn3C)CO[C@@H]21 (stereo not given in full),inactive,–
CCCCC(C)C(=O)O (stereo not given),inactive,–
CC(=O)N[C@@H](Cc1ccc(O)cc1)C(=O)O,inactive,–
CCN(C=O)CC,inactive,–
CC(C)c1cccc(O)c1,inactive,–
O=C1CC2CC1C1CCCC21 (stereo not given),inactive,–
NS(=O)(=O)c1ccc(N2CCCCS2(=O)=O)cc1,inactive,–
CCOC(=O)c1ccccc1C,inactive,–
CCCc1ccc(N)cc1,inactive,–
COC(=O)Nc1nc2ccc(Sc3ccccc3)cc2[nH]1,inactive,–
CN(C)C(=S)SC(=S)N(C)C,inactive,–
CC(C)=CCC[C@H](C)CC=O,inactive,–
CC(=O)OC[C@H]1O[C@@H](OC(C)=O)[C@H](OC(C)=O)[C@@H]1OC(C)=O,inactive,–
CCCCCCCC/C=C\CCCCCCCC(=O)OCCCC,–,25.8% [at 19 µM]
CC(CC=O)CC(C)(C)C (stereo not given),inactive,–

SMILES,Potency,activation
O=C1c2ccccc2C(=O)C1c1ccc2cc(S(=O)(=O)O)cc(S(=O)(=O)O)c2n1,inactive,–
NC(=O)NS(=O)(=O)c1ccc(Cl)cc1,inactive,–
[O-][n+]1ccc(Cl)cc1,inactive,–
Nc1ccncc1N,inactive,–
CC1CCCC(=O)C1=O (stereo not given),inactive,–
C=CCS(=O)(=O)O,inactive,–
COc1cc(CCC(C)=O)ccc1O,inactive,–
CCc1ccc(Br)cc1,inactive,–
C=C(C)[C@H]1CC=C(C)CC1,inactive,–
COC(=O)c1cc(Cl)ccc1NS(=O)(=O)C(F)(F)F,inactive,–
CC(=O)Nc1ccc(N=Nc2cc(C)ccc2O)cc1,inactive,–
CC(C)(CCl)c1ccccc1,inactive,–
O=C(NCN1CCOCC1)c1cnccn1,inactive,–
O=C(O)[C@H](O)[C@@H](O)[C@H](O[C@@H]1O[C@H](CO)[C@H](O)[C@H](O)[C@H]1O)[C@H](O)CO,inactive,–
c1ccc2c(c1)CCC2,inactive,–
CC(C)(C)c1n[nH]c(=O)n(N)c1=O,inactive,–
C[C@H]1C[C@H](O)c2ccsc2S1(=O)=O,inactive,–
Cc1ccccc1S(=O)(=O)O,inactive,–
O=C(O)/C=C/c1ccccc1,inactive,–
NS(=O)(=O)c1cc2c(cc1Cl)NC(CC1CCCC1)NS2(=O)=O (stereo not given),inactive,–
F[Si-2](F)(F)(F)(F)F,inactive,–
O=C(O)c1ccc(OCCCOc2ccc(C(=O)O)cc2)cc1,inactive,–
CC(=O)N(c1onc(C)c1C)S(=O)(=O)c1ccc(N)cc1,inactive,–
Cc1nc(-c2ccc3c(c2)CCN(CCC2CCC(NC(=O)/C=C/c4ccc(F)cc4)CC2)CC3)no1 (stereo not given),inactive,–

SMILES,Potency,activation
O=c1cccc[nH]1,inactive,–
C=C(CC)C(=O)c1ccc(OCC(=O)O)c(Cl)c1Cl,inactive,–
CC(C)C(=O)OC(=O)C(C)C,inactive,–
FC(F)(F)C(Cl)(Cl)Cl,inactive,–
O=[N+]([O-])c1cncn1CCN1CCOCC1,inactive,–
CC(=O)/C=C/C1C(C)=CCC(C)C1(C)C (stereo not given),inactive,–
CC1COc2ccccc2N1 (stereo not given),inactive,–
O=C(O)CNc1ccccc1,inactive,–
CC[C@]1(O)C[C@@H]2CN(CCc3c([nH]c4ccccc34)[C@@](C(=O)OC)(c3cc4c(cc3OC)N(C)[C@H]3[C@@](O)(C(=O)OC)[C@H](OC(C)=O)[C@]5(CC)C=CCN6CC[C@]43[C@@H]65)C2)C1,inactive,–
CC[C@H](c1ccc(O)cc1)[C@@H](CC)c1ccc(O)cc1,inactive,–
CCCCC(CC)COCCO (stereo not given),inactive,–
CCCO,inactive,–
CC1=CC[C@H](CC=O)C1(C)C,inactive,–
O=Cc1cc2ccccc2o1,inactive,–
C=CC(C)(CCC=C(C)C)OC(=O)CC (stereo not given),inactive,–
CC(C)(C)c1cc(C(C)(C)C)c(O)c(C(C)(C)C)c1,inactive,–
CCC(=O)CC,inactive,–
O=Cc1cccc([N+](=O)[O-])c1,inactive,–
C#CC(O)CCC (stereo not given),inactive,–
CCCCCCCCN(C)C,inactive,–
CC(C)C(=O)Nc1cccc(C2CN3CCSC3=N2)c1 (stereo not given),inactive,–
Nc1cc([N+](=O)[O-])ccc1O,inactive,–

# From PubChem BioAssay (Tox21)
